# Measured values: PubChem BioAssay (EPA / NIEHS)
# Inconclusive results are not listed. Activity calls are given as the source filed them. How the source made its calls, unless noted: active means hit-call score of the fitted dose curve at least 0.9, where 1 is the maximum; inactive means score below 0.9.
# Assays:
# [1] = target: human Peroxisome Proliferator-activated Receptor alpha (PPARa), PPARA (gene 5465) (UniProt Q07869); assay: ATG_PPARa_TRANS: Attagene TRANS-FACTORIAL HepG2 Assay for human Peroxisome Proliferator-activated Receptor alpha (PPARa) (AID 2283001; active means hit-call score of the fitted dose curve at least 0.9, where 1 is the maximum;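 on AC50: potency for gain of reporter signal over DMSO so agonist or activator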)
# Chain of human Peroxisome Proliferator-activated Receptor alpha (PPARa), PPARA (gene 5465) (Q07869 whole entry, looked up, the tested form may be a part): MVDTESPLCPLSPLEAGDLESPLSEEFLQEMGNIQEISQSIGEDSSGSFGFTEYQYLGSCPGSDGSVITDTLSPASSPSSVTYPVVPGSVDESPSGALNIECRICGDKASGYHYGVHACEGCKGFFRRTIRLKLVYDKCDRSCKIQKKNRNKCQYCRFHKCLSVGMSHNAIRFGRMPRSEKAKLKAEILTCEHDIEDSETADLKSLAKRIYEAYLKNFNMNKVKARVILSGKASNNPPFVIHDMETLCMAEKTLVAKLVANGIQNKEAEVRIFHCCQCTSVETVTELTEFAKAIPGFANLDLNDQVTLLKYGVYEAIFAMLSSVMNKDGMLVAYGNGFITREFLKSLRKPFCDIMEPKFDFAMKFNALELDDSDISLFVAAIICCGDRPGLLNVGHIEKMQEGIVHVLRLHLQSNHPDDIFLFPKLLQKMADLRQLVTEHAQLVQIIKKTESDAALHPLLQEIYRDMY
# In short: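 HepG2 cells transiently transfected with multiplexed GAL4-UAS reporters driven by exogenous chimeric NR-Gal4 proteins; reporter mRNA measured after 24 h dosing. Read-out by RT-PCR, 6-FAM labelling, HpaI digestion and capillary electrophoresis; gain of signal versus DMSO.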
# [2] = target: human Peroxisome Proliferator-activated Receptor delta (PPARd), PPARD (gene 5467) (UniProt Q03181); assay: ATG_PPARd_TRANS: Attagene TRANS-FACTORIAL HepG2 Assay for human Peroxisome Proliferator-activated Receptor delta (PPARd) (AID 2283002; active means hit-call score of the fitted dose curve at least 0.9, where 1 is the maximum)
# Chain of human Peroxisome Proliferator-activated Receptor delta (PPARd), PPARD (gene 5467) (Q03181 whole entry, looked up, the tested form may be a part): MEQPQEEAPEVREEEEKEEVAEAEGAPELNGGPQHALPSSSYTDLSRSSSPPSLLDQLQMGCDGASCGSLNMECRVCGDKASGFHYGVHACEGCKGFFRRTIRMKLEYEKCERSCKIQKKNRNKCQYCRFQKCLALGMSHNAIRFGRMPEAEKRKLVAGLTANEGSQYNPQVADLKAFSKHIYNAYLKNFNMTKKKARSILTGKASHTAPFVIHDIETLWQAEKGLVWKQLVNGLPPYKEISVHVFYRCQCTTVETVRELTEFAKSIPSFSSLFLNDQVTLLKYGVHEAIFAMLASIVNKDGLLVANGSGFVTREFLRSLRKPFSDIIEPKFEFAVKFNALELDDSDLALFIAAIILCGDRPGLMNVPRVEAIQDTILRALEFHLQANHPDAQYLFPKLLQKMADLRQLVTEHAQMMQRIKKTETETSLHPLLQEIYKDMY
# In short: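 Fluorescence from capillary electrophoresis of labelled RT-PCR reporter fragments gives the signal; DMSO sets baseline. Cells: HepG2 transiently carrying GAL4-UAS reporter units plus chimeric nuclear receptor-Gal4 proteins, exposed to chemicals for 24 h.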
# [3] = read-out: Intercellular Adhesion Molecule 1 (ICAM1), ICAM1 (gene 3383); assay: BSK_3C_ICAM1: BioMAP Diversity Plus: 3C Assay for Intercellular Adhesion Molecule 1 (ICAM1) Biomarker Activity (AID 2283003); conditions: primary human endothelial cells (HUVEC); actives raise or lower the signal
# In short: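 HUVEC primary cells stimulated under 3C conditions; ICAM1 measured by ELISA 24 h after compound dosing. Curves fitted bidirectionally against the DMSO baseline. Overt cytotoxicity checked by SRB staining of parallel cultures.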
# [4] = target: human Retinoic Acid Receptor beta (RARb), RARB (gene 5915) (UniProt P10826); assay: ATG_RARb_TRANS: Attagene TRANS-FACTORIAL HepG2 Assay for human Retinoic Acid Receptor beta (AID 2283004; active means hit-call score of the fitted dose curve at least 0.9, where 1 is the maximum)
# Chain of human Retinoic Acid Receptor beta (RARb), RARB (gene 5915) (P10826 whole entry, looked up): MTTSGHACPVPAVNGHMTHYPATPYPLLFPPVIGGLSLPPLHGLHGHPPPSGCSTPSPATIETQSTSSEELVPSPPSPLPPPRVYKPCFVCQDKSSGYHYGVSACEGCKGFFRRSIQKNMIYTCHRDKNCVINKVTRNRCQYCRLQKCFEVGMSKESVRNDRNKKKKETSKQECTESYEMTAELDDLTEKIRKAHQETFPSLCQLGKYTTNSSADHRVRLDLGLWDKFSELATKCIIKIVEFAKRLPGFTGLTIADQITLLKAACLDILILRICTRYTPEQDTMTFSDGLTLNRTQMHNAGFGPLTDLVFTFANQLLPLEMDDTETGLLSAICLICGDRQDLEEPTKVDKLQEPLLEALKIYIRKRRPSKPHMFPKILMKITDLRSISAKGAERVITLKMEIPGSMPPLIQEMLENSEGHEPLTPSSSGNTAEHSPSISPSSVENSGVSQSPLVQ
# In short: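 Transient transfection of HepG2 with multiple reporter units → chemical dosing, 24 h → total RNA isolation → RT with oligo(dT) → reporter-specific PCR, 6-FAM primer extension, HpaI digest → capillary electrophoresis. Positive direction vs DMSO control.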
# [5] = target: Retinoic acid receptor alpha (Homo sapiens) (UniProt P10276); assay: ATG_RARa_TRANS: Attagene TRANS-FACTORIAL HepG2 Assay for human Retinoic Acid Receptor alpha (RARa) (AID 2283005; active means hit-call score of the fitted dose curve at least 0.9, where 1 is the maximum)
# In short: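 HepG2 transiently transfected with multiplex GAL4-UAS reporter units including a human RARa–GAL4 chimera; 24 h compound exposure. Reporter mRNA quantified by RT-PCR, 6-FAM labeling and capillary electrophoresis; gain of signal versus DMSO.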
# [6] = BSK_3C_Proliferation: Cell Proliferation Assessment in the BioMAP Diversity Plus: 3C Assay (AID 2283006); conditions: primary human endothelial cells (HUVEC);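 further: potency may reflect either rise or fall in cell number versus DMSO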
# In short: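 Subconfluent HUVEC (3C system) cultured with chemical; relative cell number read at 48 h by sulforhodamine B total-protein staining (0.1% SRB after 10% TCA fixation, 560 nm). Bidirectional fit relative to DMSO.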
# [7] = target: Peroxisome proliferator-activated receptor gamma (Homo sapiens) (UniProt P37231); assay: ATG_PPARg_TRANS: Attagene TRANS-FACTORIAL HepG2 Assay for human Peroxisome Proliferator-activated Receptor-gamma (PPARg) (AID 2283007; active means hit-call score of the fitted dose curve at least 0.9, where 1 is the maximum)
# Chain of Peroxisome proliferator-activated receptor gamma (Homo sapiens) (P37231 whole entry, looked up, the tested form may be a part): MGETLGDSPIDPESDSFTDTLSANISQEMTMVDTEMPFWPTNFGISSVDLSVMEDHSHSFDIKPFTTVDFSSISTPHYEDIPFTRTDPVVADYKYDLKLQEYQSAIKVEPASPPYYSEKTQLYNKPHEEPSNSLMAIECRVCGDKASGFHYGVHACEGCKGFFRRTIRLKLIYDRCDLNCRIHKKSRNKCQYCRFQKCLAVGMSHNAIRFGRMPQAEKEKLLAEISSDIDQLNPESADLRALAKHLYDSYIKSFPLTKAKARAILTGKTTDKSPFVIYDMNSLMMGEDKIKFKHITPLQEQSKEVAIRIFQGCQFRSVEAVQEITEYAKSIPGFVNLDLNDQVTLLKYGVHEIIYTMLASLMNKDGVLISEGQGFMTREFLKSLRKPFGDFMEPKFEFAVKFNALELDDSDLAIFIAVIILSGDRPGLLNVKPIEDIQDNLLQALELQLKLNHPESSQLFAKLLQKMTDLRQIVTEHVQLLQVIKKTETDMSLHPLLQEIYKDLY
# In short: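 Gain-of-signal endpoint relative to DMSO, derived from reporter mRNA levels quantified by RT-PCR and capillary electrophoresis. Cells were HepG2 transiently expressing a chimeric NR-Gal4 construct with GAL4-UAS reporters, exposed to chemicals for 24 h.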
# [8] = target: human Retinoic Acid Receptor gamma (RARg), RARG (gene 5916) (UniProt P13631); assay: ATG_RARg_TRANS: Attagene TRANS-FACTORIAL HepG2 Assay for human Retinoic Acid Receptor gamma (RARg) (AID 2283009; active means hit-call score of the fitted dose curve at least 0.9, where 1 is the maximum)
# In short: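 HepG2 transiently transfected with GAL4-UAS reporter units and chimeric NR-Gal4 constructs; 24 h compound exposure. Reporter mRNA quantified by RT-PCR, FAM labeling, HpaI digestion and capillary electrophoresis; gain-of-signal versus DMSO.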
# [9] = target: human RAR-related Orphan Receptor beta (RORb), RORB (gene 6096) (UniProt Q92753); assay: ATG_RORb_TRANS: Attagene TRANS-FACTORIAL HepG2 Assay for human RAR-related Orphan Receptor beta (RORb) (AID 2283010; active means hit-call score of the fitted dose curve at least 0.9, where 1 is the maximum)
# Chain of human RAR-related Orphan Receptor beta (RORb), RORB (gene 6096) (Q92753 whole entry, looked up, the tested form may be a part): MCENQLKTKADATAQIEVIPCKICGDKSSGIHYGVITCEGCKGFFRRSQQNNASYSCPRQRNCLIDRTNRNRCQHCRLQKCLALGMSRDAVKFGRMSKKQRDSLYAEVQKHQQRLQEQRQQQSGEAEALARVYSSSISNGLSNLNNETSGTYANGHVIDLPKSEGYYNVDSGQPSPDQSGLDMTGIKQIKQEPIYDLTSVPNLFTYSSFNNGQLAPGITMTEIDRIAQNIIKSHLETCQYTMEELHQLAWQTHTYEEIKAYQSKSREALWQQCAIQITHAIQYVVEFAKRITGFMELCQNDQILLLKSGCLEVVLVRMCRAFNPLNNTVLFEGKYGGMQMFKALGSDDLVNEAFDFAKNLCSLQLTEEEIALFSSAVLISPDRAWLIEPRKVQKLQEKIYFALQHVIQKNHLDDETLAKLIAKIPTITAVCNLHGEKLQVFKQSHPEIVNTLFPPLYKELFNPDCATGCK
# In short: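 HepG2 cells transiently transfected with GAL4-UAS reporter units expressing chimeric NR-Gal4 protein; reporter mRNA measured 24 h after dosing by RT-PCR, 6-FAM labelling and capillary electrophoresis. Gain-of-signal fitted relative to DMSO baseline.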
# [10] = target: human RAR-related Orphan Receptor gamma (RORg), RORC (gene 6097) (UniProt P51449); assay: ATG_RORg_TRANS: Attagene TRANS-FACTORIAL HepG2 Assay for human RAR-related Orphan Receptor gamma (RORg) (AID 2283011; active means hit-call score of the fitted dose curve at least 0.9, where 1 is the maximum)
# Chain of human RAR-related Orphan Receptor gamma (RORg), RORC (gene 6097) (P51449 whole entry, looked up, the tested form may be a part): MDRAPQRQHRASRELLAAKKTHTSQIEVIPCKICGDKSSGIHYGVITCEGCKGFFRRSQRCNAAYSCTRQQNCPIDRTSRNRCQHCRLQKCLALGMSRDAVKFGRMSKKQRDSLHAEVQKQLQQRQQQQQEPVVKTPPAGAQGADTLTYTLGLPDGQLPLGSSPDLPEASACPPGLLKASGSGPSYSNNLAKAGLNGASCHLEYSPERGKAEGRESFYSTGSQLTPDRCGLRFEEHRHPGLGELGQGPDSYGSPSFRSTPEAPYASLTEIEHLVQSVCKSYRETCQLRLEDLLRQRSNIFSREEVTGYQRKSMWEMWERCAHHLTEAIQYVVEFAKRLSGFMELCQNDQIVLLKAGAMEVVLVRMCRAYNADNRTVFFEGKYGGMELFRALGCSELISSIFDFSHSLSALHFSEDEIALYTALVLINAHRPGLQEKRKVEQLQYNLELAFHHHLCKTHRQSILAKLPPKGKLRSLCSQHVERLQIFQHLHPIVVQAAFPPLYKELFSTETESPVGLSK
# In short: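 First, HepG2 liver cells were transfected with GAL4-UAS-driven reporter constructs and the RORg-Gal4 fusion. Next, they were treated with chemical for 24 h. Finally, reporter mRNA was quantified by RT-PCR and capillary electrophoresis, with upward activity fitted against DMSO.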
# [11] = target: Retinoic acid receptor RXR-alpha (Homo sapiens) (UniProt P19793); assay: ATG_RXRa_TRANS: Attagene TRANS-FACTORIAL HepG2 Assay for human Retinoid X Receptor alpha (RXRa) (AID 2283012; active means hit-call score of the fitted dose curve at least 0.9, where 1 is the maximum)
# Chain of Retinoic acid receptor RXR-alpha (Homo sapiens) (P19793 whole entry, looked up, the tested form may be a part): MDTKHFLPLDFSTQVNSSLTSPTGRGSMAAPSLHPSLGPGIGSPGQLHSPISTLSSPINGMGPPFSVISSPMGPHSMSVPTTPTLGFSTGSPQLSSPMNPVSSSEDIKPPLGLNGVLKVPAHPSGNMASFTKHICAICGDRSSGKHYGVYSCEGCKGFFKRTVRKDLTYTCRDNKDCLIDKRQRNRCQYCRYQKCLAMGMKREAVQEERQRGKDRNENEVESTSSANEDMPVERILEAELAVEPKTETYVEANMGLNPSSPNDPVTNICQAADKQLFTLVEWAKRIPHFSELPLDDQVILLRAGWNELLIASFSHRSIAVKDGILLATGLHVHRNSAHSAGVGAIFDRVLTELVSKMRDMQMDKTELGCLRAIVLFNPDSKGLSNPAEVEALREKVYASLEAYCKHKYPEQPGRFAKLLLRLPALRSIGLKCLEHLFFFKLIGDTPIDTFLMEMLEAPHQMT
# In short: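 HepG2 cells transiently transfected with GAL4-UAS reporter units and chimeric RXRa-Gal4 protein, treated 24 h. Reporter mRNA measured by RT-PCR, fluorescent labelling, HpaI digestion and capillary electrophoresis. Induction fitted against DMSO.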
# [12] = target: human Thyroid Receptor alpha (THRa1), THRA (gene 7067) (UniProt P10827); assay: ATG_THRa1_TRANS: Attagene TRANS-FACTORIAL HepG2 Assay for human Thyroid Receptor alpha (THRa1) (AID 2283014; active means hit-call score of the fitted dose curve at least 0.9, where 1 is the maximum)
# Chain of human Thyroid Receptor alpha (THRa1), THRA (gene 7067) (P10827 whole entry, looked up, the tested form may be a part): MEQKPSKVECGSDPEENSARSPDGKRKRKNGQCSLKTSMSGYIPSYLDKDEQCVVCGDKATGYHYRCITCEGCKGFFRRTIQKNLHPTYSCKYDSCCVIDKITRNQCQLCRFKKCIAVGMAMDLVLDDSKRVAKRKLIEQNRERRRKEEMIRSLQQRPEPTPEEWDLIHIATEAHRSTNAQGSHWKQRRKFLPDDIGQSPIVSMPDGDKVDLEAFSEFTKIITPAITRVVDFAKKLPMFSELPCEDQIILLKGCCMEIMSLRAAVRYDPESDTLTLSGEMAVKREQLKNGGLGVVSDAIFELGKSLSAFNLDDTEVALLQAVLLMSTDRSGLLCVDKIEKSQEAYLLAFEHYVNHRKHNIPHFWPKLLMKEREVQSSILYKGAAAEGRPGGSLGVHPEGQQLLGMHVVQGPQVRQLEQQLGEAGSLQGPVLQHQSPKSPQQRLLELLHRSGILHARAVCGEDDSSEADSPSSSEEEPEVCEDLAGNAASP
# In short: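 Reporter transcript induction, read by capillary electrophoresis of 6-FAM-labelled RT-PCR products, reflects activity of a transfected THRa1-Gal4 fusion in HepG2 liver cells. Cells were dosed for 24 h; activity was fitted in the positive direction against DMSO.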
# [13] = read-out: E-selectin (Homo sapiens) (UniProt P16581); assay: BSK_3C_Eselectin: BioMAP Diversity Plus: 3C Assay for Eselectin Biomarker Activity (AID 2283015); conditions: primary human endothelial cells (HUVEC); actives raise or lower the signal;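 on outcome: cell surface E-selectin protein quantified by ELISA 24 h after dosing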
# In short: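 ELISA read-out of E-selectin on endothelial monolayers after 24 h chemical treatment. Human umbilical vein primary cells served as the system, with DMSO defining baseline activity for bidirectional fitting.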
# [14] = read-out: Interleukin-1 alpha (IL1a), IL1A (gene 3552); assay: BSK_BE3C_IL1a: BioMAP Diversity Plus: BE3C Assay for Interleukin-1 alpha (IL1a) Biomarker Activity (AID 2283016); conditions: primary human bronchial epithelial cells; actives raise or lower the signal
# In short: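 Human primary bronchial epithelial cells, 24 h chemical exposure; IL-1a quantified by ELISA, fitted bidirectionally against DMSO. Cytotoxicity assessed in parallel by SRB total-protein staining at the time of measurement.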
# [15] = read-out: Monocyte Chemoattractant Protein-1 (MCP1), CCL2 (gene 6347); assay: BSK_3C_MCP1: BioMAP Diversity Plus: 3C Assay for Monocyte Chemoattractant Protein-1 (MCP1) Biomarker Activity (AID 2283017); conditions: primary human endothelial cells (HUVEC); actives raise or lower the signal
# In short: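 ELISA read-out of MCP-1 from human umbilical vein endothelial cell cultures harvested 24 h post-dosing. Gain or loss of signal was fitted relative to DMSO.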
# [16] = read-out: Monocyte Chemoattractant Protein-1 (MCP1), CCL2 (gene 6347); assay: BSK_4H_MCP1: BioMAP Diversity Plus: 4H Assay for Monocyte Chemoattractant Protein-1 (MCP1) Biomarker Activity (AID 2283018); conditions: primary human endothelial cells (HUVEC); actives raise or lower the signal
# In short: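 Human umbilical vein endothelial cells (4H system) exposed to chemicals for 24 h in 96-well format. MCP-1 measured by ELISA; bidirectional fitting against DMSO, with SRB total-protein staining in parallel cultures for cytotoxicity.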
# [17] = read-out: Human Leukocyte Antigen - DR isotype (HLADR), HLA-DRA (gene 3122); assay: BSK_3C_HLADR: BioMAP Diversity Plus: 3C Assay for Human Leukocyte Antigen - DR isotype (HLADR) Biomarker Activity (AID 2283019); conditions: primary human endothelial cells (HUVEC); actives raise or lower the signal;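 on outcome: ELISA of cell-surface HLA-DR on HUVEC 24 h after dosing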
# In short: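 ELISA readout of surface HLA-DR on human umbilical vein endothelium, taken 24 h after chemical treatment. Gain- and loss-of-signal were both fitted relative to DMSO.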
# [18] = read-out: Interleukin-8 (IL8), CXCL8 (gene 3576); assay: BSK_3C_IL8: BioMAP Diversity Plus: 3C Assay for Interleukin-8 (IL8) Biomarker Activity (AID 2283020); conditions: primary human endothelial cells (HUVEC); actives raise or lower the signal
# In short: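 Primary human umbilical vein endothelial cells were dosed for 24 h. IL-8 was quantified by ELISA and fitted bidirectionally against DMSO. Cytotoxicity was assessed in parallel cultures by SRB staining at 560 nm.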
# [19] = target: Nuclear receptor subfamily 1 group I member 2 (Homo sapiens) (UniProt O75469); assay: ATG_PXR_TRANS: Attagene TRANS-FACTORIAL HepG2 Assay for human Pregnane X Receptor (PXR) (AID 2283008; active means hit-call score of the fitted dose curve at least 0.9, where 1 is the maximum)
# Chain of Nuclear receptor subfamily 1 group I member 2 (Homo sapiens) (O75469 whole entry, looked up, the tested form may be a part): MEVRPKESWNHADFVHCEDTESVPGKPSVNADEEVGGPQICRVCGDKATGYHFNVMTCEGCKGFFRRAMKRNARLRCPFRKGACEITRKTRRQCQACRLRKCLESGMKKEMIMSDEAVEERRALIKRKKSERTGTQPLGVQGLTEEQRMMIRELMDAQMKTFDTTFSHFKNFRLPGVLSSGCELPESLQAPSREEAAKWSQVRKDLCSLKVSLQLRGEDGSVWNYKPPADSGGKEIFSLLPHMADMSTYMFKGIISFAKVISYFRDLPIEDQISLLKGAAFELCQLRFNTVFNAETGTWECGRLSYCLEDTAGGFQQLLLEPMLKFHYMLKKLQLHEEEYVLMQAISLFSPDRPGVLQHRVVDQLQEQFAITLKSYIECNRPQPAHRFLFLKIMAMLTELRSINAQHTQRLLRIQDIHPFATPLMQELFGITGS
# In short: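 HepG2 cells transiently transfected with GAL4-UAS reporter units and PXR-Gal4 chimera, exposed 24 h. Reporter mRNA quantified by RT-PCR, fluorescent labelling, HpaI digestion and capillary electrophoresis; gain of signal vs DMSO.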
# [20] = target: human Retinoid X Receptor beta (RXRb), RXRB (gene 6257) (UniProt P28702); assay: ATG_RXRb_TRANS: Attagene TRANS-FACTORIAL HepG2 Assay for human Retinoid X Receptor beta (RXRb) (AID 2283013; active means hit-call score of the fitted dose curve at least 0.9, where 1 is the maximum)
# In short: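 HepG2 cells were transiently transfected with multiplexed GAL4-UAS reporters and a chimeric RXRb-Gal4 construct, then exposed for 24 h. Reporter mRNA was quantified by RT-PCR, FAM labeling, HpaI digestion and capillary electrophoresis; gain of signal was scored against DMSO.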
# Chain of E-selectin (Homo sapiens) (P16581 whole entry, looked up): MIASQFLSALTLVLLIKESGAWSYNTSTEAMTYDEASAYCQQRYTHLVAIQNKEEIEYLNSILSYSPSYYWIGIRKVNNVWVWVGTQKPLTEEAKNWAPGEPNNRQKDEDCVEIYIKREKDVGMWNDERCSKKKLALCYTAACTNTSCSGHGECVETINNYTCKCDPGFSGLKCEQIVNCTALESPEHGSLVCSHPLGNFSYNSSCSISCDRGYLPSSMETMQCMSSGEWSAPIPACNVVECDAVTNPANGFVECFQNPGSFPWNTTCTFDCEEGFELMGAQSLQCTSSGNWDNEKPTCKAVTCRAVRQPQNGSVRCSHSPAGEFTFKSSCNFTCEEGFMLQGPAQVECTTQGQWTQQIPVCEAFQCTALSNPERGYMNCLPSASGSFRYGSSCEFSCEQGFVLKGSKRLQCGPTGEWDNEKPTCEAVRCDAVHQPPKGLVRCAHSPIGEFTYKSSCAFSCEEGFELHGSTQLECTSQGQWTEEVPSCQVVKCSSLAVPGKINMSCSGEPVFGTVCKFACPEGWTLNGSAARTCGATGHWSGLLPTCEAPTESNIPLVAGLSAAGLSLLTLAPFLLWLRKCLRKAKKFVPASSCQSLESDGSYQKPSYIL
smiles,measurement,setting,value
CCC(C)c1cc([N+](=O)[O-])cc([N+](=O)[O-])c1OC(=O)OC(C)C (stereo unspecified),outcome,[1],inactive
same,outcome,[2],inactive
same,AC50,[3],29.1 µM (active)
same,outcome,[4],inactive
same,outcome,[5],inactive
same,AC50,[6],5.44 µM (active)
same,AC50,[7],0.774 µM (active)
same,outcome,[8],inactive
same,outcome,[9],inactive
same,outcome,[10],inactive
same,AC50,[11],32.6 µM (active)
same,outcome,[12],inactive
same,AC50,[13],17.9 µM (active)
same,AC50,[14],25.4 µM (active)
same,AC50,[15],29.5 µM (active)
same,AC50,[16],5.06 µM (active)
same,AC50,[17],9.38 µM (active)
same,AC50,[18],34.1 µM (active)
CCCCCCCCCCCCCCCC(=O)OC/C=C(C)/C=C/C=C(C)/C=C/C1=C(C)CCCC1(C)C,outcome,[1],inactive
same,outcome,[2],inactive
same,outcome,[3],inactive
same,AC50,[7],37.9 µM (active)
same,AC50,[19],2.82 µM (active)
same,outcome,[9],inactive
same,outcome,[20],inactive
same,AC50,[13],14.3 µM (active)
same,outcome,[14],inactive
same,AC50,[15],3.97 µM (active)
same,AC50,[17],20 µM (active)
same,AC50,[18],1.13 µM (active)
c1ccc2cc(Nc3ccc(Nc4ccc5ccccc5c4)cc3)ccc2c1,outcome,[1],inactive
same,outcome,[2],inactive
same,outcome,[3],inactive
same,outcome,[7],inactive
same,outcome,[19],inactive
same,outcome,[9],inactive
same,outcome,[12],inactive
same,outcome,[13],inactive
same,AC50,[14],0.147 µM (active)
same,outcome,[15],inactive
same,outcome,[16],inactive
same,outcome,[17],inactive
same,outcome,[18],inactive
CC(C)(C)CC(C)(C)c1ccc(OCCOCC[N+](C)(C)Cc2ccccc2)cc1,AC50,[1],14.4 µM (active)
same,outcome,[2],inactive
same,AC50,[3],8.87 µM (active)
same,outcome,[4],inactive
same,AC50,[6],7.08 µM (active)
same,outcome,[7],inactive
same,outcome,[12],inactive
same,AC50,[13],6.62 µM (active)
same,AC50,[14],7.26 µM (active)
same,AC50,[15],5 µM (active)
same,AC50,[16],3.9 µM (active)
same,AC50,[17],5 µM (active)
same,AC50,[18],5 µM (active)
